Among the data in PubChem BioAssay AID743397 (Broad Institute, 2014) are inhibition values, retold here.

In all, about 340,000 compounds went through this assay and about 330 (0.097%) were called active. This excerpt belongs to a sample that is enriched for actives. A number with no mark means an inactive call.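 How the source made its calls: active means mean replicate inhibition of at least 30% and at least 1% of replicates passing that level; inconclusive means only one of the two criteria is met; inactive means neither criterion is met.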

The test system of this assay is Voltage-dependent L-type calcium channel subunit alpha-1D (CaV1.3) ICDI/IQ interaction. Put plainly: Primary screen for inhibitors of IQ motif and Ca2+-dependent inactivation inhibitor domain binding in CACNA1D, Förster resonance energy transfer in living cells, single-concentration test (AID 743397).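 Further: 0% = median of the neutral control wells.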 The conditions noted are these: HEK cells, CFP/YFP FRET ICDI-IQ, plate reader, 10 min; at 12.3 µM; hits give high values; percent FRET-ratio fall versus neutral wells.
For `CCOC(=O)c1oc2c(CN3CCN(C)CC3)c(O)ccc2c(=O)c1-c1ccc(Br)cc1`, the inhibition was -4.95%. Consider `O=C(NN=Cc1ccco1)C(=O)Nc1ccc(Cl)c([N+](=O)[O-])c1`, for which the inhibition is -13%.

For `N#Cc1cccc(Nc2c3c(nc4ccccc24)CCCC3)c1`, the inhibition is -2.56%. `NC(=O)c1ncn([C@@H]2O[C@H](C(=O)O)[C@@H](O)[C@H]2O)n1`: the inhibition was -4.52%. For the compound `O=C(NCc1ccccc1)[C@@H]1CCCN1C(=O)[C@@H](NS(=O)(=O)c1ccc(F)cc1F)C1CCCCC1`, the inhibition is -2.67%.

As for `CCc1c(-c2ccccc2OC)ncn1CCc1ccccc1OC`, the inhibition was -9.61%.

With `CC(C)C[C@H](NC(=O)CC1CCCC1)C(=O)N1CCC[C@H]1C(=O)NCc1ccccc1`, the inhibition is -8.63%. To `O=C(NS(=O)(=O)c1cccs1)[C@H]1O[C@@H](n2ccc(=O)[nH]c2=O)[C@H](O)[C@@H]1O` belongs -3.64%. As for `CC1CCCN(c2cccc3c2S(=O)(=O)N(Cc2ccc(F)cc2)[C@@H](C)[C@H](c2ccccc2)O3)C1` (some centres undefined), the inhibition is -4.9%. For the compound `COC(=O)[C@@]12C[C@@H](CC(=O)NCCCCc3ccccc3)C(=O)N(Cc3ccccc3)C1=CCC(C)(C)C2`, the inhibition is -17%. For `O=S1(=O)c2ccc(Br)cc2-n2nncc2CN1Cc1cccc(Cl)c1`, the inhibition is -9.71%. For the compound `COCCCNC(=O)C[C@H]1C[C@@]2(C(=O)OC)C(=C[C@H](C(C)(C)C)O[C@@H]2C)N(Cc2ccc3c(c2)OCO3)C1=O`, the inhibition was -3.83%. To `CN1C(=O)C(Br)(Br)CC1c1cccnc1` (centres undefined) belongs -4.22%; to `C#CCN([C@@H](C)C(=O)OCC)S(=O)(=O)c1ccc(Br)cc1F`, -4.44%. For `Cc1nc(NC(=O)C(C)(C)C)sc1[N+](=O)[O-]`, the inhibition is -3.6%. To `CCCCOCC1CN(CCCC)S(=O)(=O)c2c(Oc3ccc(F)cc3)cccc2O1` (centres undefined) belongs -7.83%. For `O=C(C(=O)N1CCC(CNC(=O)c2cccnc2Cl)CC1)c1cccs1`, the inhibition is -10.2%.

With `O=C1Nc2ccccc2C1=NN=Cc1ccco1`, the inhibition was -4.56%. For `COC(=O)c1cc2c(c3c4cc(F)ccc4n(S(=O)(=O)c4ccccc4)c13)C(=O)N(Cc1ccccc1OC)C2`, the inhibition was -8.18%.

Consider `Oc1cccc2cc(-c3ccncc3)cnc12`, for which the inhibition is -5%.

For the compound `COc1ccc(-c2cc(NC=O)c3ncc(-c4cc(OC)c(OC)c(OC)c4)n3c2)c(OC)c1`, the inhibition is -3.57%.

In the case of `CC(C)[C@H]1COCCS(=O)(=O)N1Cc1ccccc1-c1cccc2c1sc1ccccc12`, the inhibition was -4.21%. On to `CCOc1ccccc1C(=O)N1CCC[C@@H]1C(=O)N1CCC[C@H]1C(=O)NCc1ccccc1`, for which the inhibition is -4.37%. As to `O=S1(=O)c2c(cccc2N2CCCC2)O[C@H](COCc2ccccc2)CN1C1CC1`, the inhibition is -7.56%. With `CCOC(=O)C1CSCCS(=O)(=O)N1Cc1ccc(Cl)cc1` (centres undefined), the inhibition was -4.73%. With `C=CCN=C1NC(c2ccccc2)C(C(=O)OC)=C(C)N1Cc1ccc(C(F)(F)F)cc1` (centres undefined), the inhibition is -6.18%.

For the compound `O=C(NCc1ccccc1)[C@@H]1CCCN1C(=O)[C@H]1CCCN1C(=O)c1cccc(Cl)c1`, the inhibition is -3.24%.

With `COc1ccc(C2C3=C(CCCC3=O)N(CC(=O)O)C3=C2C(=O)CCC3)cc1`, the inhibition was 111% (active). In the case of `O=C(N[C@H](C(=O)N1CCC[C@H]1C(=O)NCCc1ccccc1Cl)c1ccccc1)c1ccccc1` it was -4.64%. For the compound `CCS(=O)(=O)c1ccc(O)c(NC(=O)COc2ccc(Cl)cc2)c1`, the inhibition was -1.51%. `CCc1ccc(C2=CC(=O)CC(C)(C)C2=O)cc1`: the inhibition was -7.01%.

Consider `COc1ccc(CNS(=O)(=O)c2cc(Br)ccc2Br)cc1`, for which the inhibition was -5.62%. To `CCOc1ccc(C2C3=C(CCCC3=O)N(CC(=O)O)C3=C2C(=O)CCC3)cc1` belongs -13.8%.

On to `N#Cc1ccc(OCCCN2CCC(C(O)(c3ccccc3)c3ccccc3)CC2)c(F)c1`, for which the inhibition was -9.35%. For the compound `COC(=O)c1ccc(CN2C(=O)[C@]3(OCCC=C[C@H]3C)c3c(Br)cccc32)cc1`, the inhibition was -5.34%.

`COC(=O)C1=C(C)N(Cc2ccc(C(F)(F)F)cc2)C(=NCc2ccccc2)NC1c1ccccc1C(F)(F)F` (centres undefined): the inhibition was -9.62%. In the case of `CCCCNc1cccc2c1S(=O)(=O)N[C@@H](C)CO2` it was -5.83%; in that of `COc1ccc(C2=CN(Cc3ccccc3)C(c3ccc(OC)cc3)CC2=O)cc1` (centres undefined), -3.32%; in that of `O=[N+]([O-])c1cccc(Nc2c3ccccc3nc3ccccc23)c1`, 87.1% (active).

On to `CN1C(=O)C2CC(O)C(SC3CC4C(=O)N(C)C(=O)C4CC3O)CC2C1=O` (centres undefined), for which the inhibition was -4.52%.

`CCOC(=O)[C@]12CCC=C1N(Cc1ccco1)C(=O)[C@H](CC(=O)NCc1cccc(C(F)(F)F)c1)C2`: the inhibition is -5.22%. Take `Cn1c(=O)[nH]c(=O)c2c1nc(N1CCN(CCO)CC1)n2CCSc1nc2ccccc2s1`: the inhibition is -4.96%.

As to `Nc1[nH]c(C(=O)c2ccccc2)c(-c2ccc(Cl)cc2Cl)c1C(=O)c1ccccc1`, the inhibition is -17.7%.

With `CCCn1c(=O)c(-c2ccccc2)c(O)c2ccccc21`, the inhibition is -7.92%. As to `COC(=O)C1=C(C)N(Cc2ccccc2C(F)(F)F)C(=NCC2CC2)NC1c1cccc(Cl)c1` (centres undefined), the inhibition was -11.5%. Take `COCc1[nH]nc2c1C(c1ccccc1)N(c1ccccc1)C2=O` (centres undefined): the inhibition was -4.04%. In the case of `CCCCc1c(-c2ccc(Br)cc2)ncn1CCc1ccccc1OC`, the inhibition is -9.97%. Turning to `COCCNC(=S)N(C)[C@H]1C[C@H]2c3[nH]c4ccccc4c3CCN2C[C@H]1[C@H](C)O`, the inhibition is -5.06%. Regarding `Brc1ccc(COCCc2cn(Cc3ccccc3)c3ccccc23)cc1`, the inhibition is -2.59%. Turning to `CSc1ccc(Oc2cccc3c2S(=O)(=O)N([C@H](C)c2ccccc2)C[C@@H](COCc2ccccc2)O3)cc1C`, the inhibition is -9.54%. With `O=C(NCc1ccccc1)[C@H]1CCCN1C(=O)[C@H]1CCCN1C(=O)c1cc(F)cc(F)c1`, the inhibition was -8.46%.

Consider `CC(=O)C1=C(C)N(Cc2ccccc2)C(=S)NC1c1cccc(Br)c1` (centres undefined), for which the inhibition was -5.09%. In the case of `CN1CCCc2nc(-c3ccccc3)ccc21` it was -4.26%; in that of `Cc1ccc2nc(-c3ccc(CN4CCC(n5cc(-c6ccccc6)[nH]c5=O)CC4)cc3)c(-c3ccccc3)nc2c1`, -15.6%; in that of `COc1ccccc1CCn1cnc(-c2ccccc2)c1C(C)C`, -7.51%. In the case of `Cc1ccccc1C(=O)N[C@H](C(=O)N1CCC[C@H]1C(=O)NCc1ccccc1)C(C)C` it was -3.3%; in that of `COc1ccc(-c2ccc3c(n2)CCCN3S(=O)(=O)c2ccc(C)cc2)cc1`, -4.73%. Regarding `COC(=O)C1=C(C)NC(=S)NC1c1ccc(OC)cc1` (centres undefined), the inhibition was -4.39%. `COc1ccc(C2CC(c3cccs3)=NN2c2nc(C)c(C(C)=O)s2)cc1OC` (centres undefined): the inhibition was 168% (active). For `COc1ccc(-c2ccccc2C2Cc3nnccc3CN2C(=O)Nc2ccccc2)cc1` (centres undefined), the inhibition was -4.58%. For `O=C(Nc1c(Cl)c(C2CC2)nn1-c1ccccc1)C(Cl)(Cl)Cl`, the inhibition was -4.55%. As to `COC(=O)c1ccc2ccccc2c1OC1OC(CO)C(O)C(O)C1NC(C)=O` (centres undefined), the inhibition is -1.34%.

For `Cc1ccc(NC(=O)N2c3ccccc3SC2c2ccco2)c(C)c1` (centres undefined), the inhibition is -10.9%. As for `COC(=O)C1=C(C)N(Cc2ccccc2C(F)(F)F)C(=NCc2ccc(C(F)(F)F)cc2)NC1c1ccc(F)cc1` (centres undefined), the inhibition is -9.8%. Turning to `Cc1ccc(O)c(NC(=S)NC(=O)COc2ccc(Br)cc2)c1`, the inhibition is 40.4% (active). In the case of `C[C@H](O)[C@@H]1CN2CCc3ccc(-c4ccc5c(c4)OCO5)cc3[C@@H]2C[C@@H]1N(C)C(=O)C1CCCCC1` it was -2.76%.

On to `COc1cccc(CC(=O)N2CCN(C(=O)C(=O)c3cccc(C(F)(F)F)c3)CC2)c1`, for which the inhibition was -9.3%. In the case of `Cc1[nH]nc2c1C(c1ccc(Br)cc1)NC2=O` (centres undefined) it was -4.02%. For `CCOCCCNc1c(CC)c(C)c(C#N)c2nc3ccccc3n12`, the inhibition is 61% (active).

For the compound `CC[C@H](C)[C@H]1CNC(=O)C(=O)N1CC1CCN(CCc2ccc(OC)c(OC)c2)CC1`, the inhibition was -5.2%. Consider `O=c1[nH]c(-c2ccccc2)cn1C1CCN(Cc2ccc(-c3nc4ccc(F)cc4nc3-c3ccccc3)cc2)CC1`, for which the inhibition was -6%.

As for `COc1ccc(SSc2ccc(OC)cc2C(=O)O)c(C(=O)O)c1`, the inhibition was -2.9%. Regarding `CCCCCn1c(=O)c(C(=O)OCC)c(Cl)c2ccccc21`, the inhibition is -4.21%. For `Fc1ccc(-c2ccc(NCCN3CCOCC3)nn2)cc1`, the inhibition was -2.08%.
